Assay results from the supplement of paper PMC4723716.
± gives the uncertainty stated by the source. Whole data set: some 9,900 compounds, median “viability index relative to DMSO control” near 1, cut for the lowest 2% near 0.85. For the sample, the lowest values were picked, then their nearest neighbours and some compounds at random.

Tested on: Plasmodium falciparum NF54 stage V gametocytes
Experiment: viability index relative to DMSO control (fraction); higher = less gametocyte killing
Details: 2.5 µM, incubation time: 72 h
Procedure, shortened: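 Viability index is the count of red-stained particles in a well divided by the plate mean of solvent-only wells. Particles of 20–70 µm2 were counted in one imaged field per well after one to two hours with 3 µl of 2.5 µM MitoTracker Red CMXRos and 0.13% saponin. Before staining, P. falciparum NF54 stage V gametocytes in serum-free medium (0.75% gametocytemia, 1.25% hematocrit, 10 µl, 1,536-well plates) were kept with compound at 2.5 µM for 72 hr at 37°C under low oxygen.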

[1] = library set: Broad Institute DOS
[2] = library set: Broad Institute Blood Stage

Row | Compound | viability index [1] | viability index [2]
1 | C[C@@H]1CN([C@@H](C)CO)C(=O)c2ccccc2-c2ccccc2CO[C@@H]1CN(C)C(=O)Nc1ccc(-c2ccccc2)cc1 | 0.977 ± 0.016 | –
2 | COCC#Cc1ccc([C@@H]2[C@@H](CO)N3C(=O)CN(C(=O)Nc4ccccc4F)C[C@@H]23)cc1 | 1.02 ± 0.025 | –
3 | C[C@@H]1COCn2nncc2CC[C@H](Cc2cccc(Cl)c2)C(=O)N1 | 1.09 ± 0.051 | –
4 | Cc1noc(C)c1NC(=O)N(C)C[C@@H]1OCc2cn(nn2)CCCC(=O)N([C@H](C)CO)C[C@@H]1C | 1.08 ± 0.1 | –
5 | COc1ccc(S(=O)(=O)N(C)C[C@H]2OCCCC[C@H](C)Oc3ccc(NC(=O)Cc4ccccc4)cc3C(=O)N([C@H](C)CO)C[C@H]2C)cc1 | 0.9061 ± 0.001 | –
6 | CCCC#Cc1cnc2c(c1)C(=O)N([C@H](C)CO)C[C@@H](C)[C@H](CN(C)C(=O)Nc1cc(F)ccc1F)O2 | 0.822 ± 0.058 | –
7 | O=C(C1CCOCC1)N1[C@@H](CO)[C@@H](c2ccccc2)C12CN(Cc1cccc(Cl)c1)C2 | 1.103 ± 0.0018 | –
8 | COCc1cn(CC[C@@H]2CC[C@H](NC(=O)Nc3c(C)noc3C)[C@@H](CO)O2)nn1 | 1.07 ± 0.097 | –
9 | C[C@H]1CN([C@@H](C)CO)C(=O)Cc2cc(NC(=O)CCC(F)(F)F)ccc2O[C@H]1CN(C)CC1CC1 | 1.0278 ± 0.00041 | –
10 | O=C(C[C@H]1C=C[C@@H](NC(=O)c2ccncc2)[C@@H](CO)O1)NCC1CC1 | 1.08 ± 0.03 | –
11 | COc1cccc(S(=O)(=O)N[C@@H]2CC[C@H](CC(=O)NC3Cc4ccccc4C3)O[C@H]2CO)c1 | 0.907 ± 0.18 | –
12 | N#Cc1ccc(-c2ccc([C@@H]3[C@@H]4CN(S(=O)(=O)Cc5ccccc5)C[C@H]3N4)cc2)cc1 | 0.976 ± 0.037 | –
13 | C[C@H](CO)N1C[C@H](C)[C@@H](CN(C)Cc2cccc3c2OCCCO3)OCc2ccccc2-c2ccccc2C1=O | 1.06 ± 0.093 | –
14 | CS(=O)(=O)N1CC(=O)N2[C@@H](CO)[C@H](c3ccc(Br)cc3)[C@@H]2C1 | 1.05 ± 0.057 | –
15 | O=C(C1CCOCC1)N1CC(=O)N2[C@H](C1)[C@H](c1ccc(C#CC3CCCCC3)cc1)[C@@H]2CO | 1.03 ± 0.018 | –
16 | O=C(N[C@@H]1CC[C@H](CC(=O)N2CCOCC2)O[C@H]1CO)c1cccc(F)c1 | 1.07 ± 0.062 | –
17 | COCc1cn(CC[C@H]2CC[C@H](NC(=O)Nc3c(C)noc3C)[C@@H](CO)O2)nn1 | 0.927 ± 0.067 | –
18 | O=C(Cc1ccncc1)NCC[C@H]1CC[C@H](NS(=O)(=O)c2ccccc2Cl)[C@H](CO)O1 | 1.09 ± 0.031 | –
19 | COc1ccc(NC(=O)N(C)C[C@H]2Oc3c(NC(=O)CCCCCC(=O)Nc4ccccc4N)cccc3C(=O)N([C@@H](C)CO)C[C@@H]2C)cc1 | 0.991 ± 0.081 | –
20 | COc1cccc(S(=O)(=O)N2CCCCN3[C@H](CO)[C@H](c4ccc(C#CCC(C)C)cc4)[C@H]3C2)c1 | 0.6428 ± 0.0032 | –
21 | CC(C)(C)[S@](=O)N1Cc2cc(C(=O)N3CCOCC3)nc(-c3cccc(-c4ccccc4F)c3)c2[C@@H]1CCO | 1.07 ± 0.044 | –
22 | COc1ccc2c3c([C@H](CO)NC[C@]33CCN(Cc4ccc(cc4)-c4ccccn4)CC3)n(C)c2c1 | – | 0.835 ± 0.04
23 | COc1ccc2c3c([nH]c2c1)[C@H](CO)N(C[C@]31CCN(CC1)C(=O)Cc1cccnc1)S(=O)(=O)c1ccc(C)cc1 | 0.75 ± 0.079 | –

Row | Compound | viability index [1] | viability index [2]
24 | CO[C@H](CN(C)S(=O)(=O)c1ccc(C)cc1)[C@H](C)CN(C(=O)Nc1ccccc1F)[C@H](C)CO | 1.06 ± 0.026 | –
25 | C[C@H](CO)N1C[C@H](C)[C@@H](CN(C)C(=O)Nc2ccc3c(c2)OCO3)Oc2c(NC(=O)c3nc4ccccc4s3)cccc2C1=O | 1.01 ± 0.041 | –
26 | COc1ccc2c3c([C@@H](CO)N(C[C@]33CCN(CC3)C(=O)Nc3cccc(F)c3)C(=O)C3CCCC3)n(C)c2c1 | – | 0.822 ± 0.039
27 | COCC(=O)N1CC(=O)N2[C@H](CO)[C@H](c3ccc(C#CC4CC4)cc3)[C@H]2C1 | 1.11 ± 0.027 | –
28 | COc1ccccc1NC(=O)Nc1ccc2c(c1)OC[C@@H](C)N(Cc1ccccc1Cl)C[C@@H](C)[C@H](OC)CN(C)C2=O | – | 0.821 ± 0.053
29 | COc1cccc(C#Cc2ccc3c(c2)O[C@@H](CN(C)C(=O)CN2CCOCC2)[C@@H](C)CN([C@H](C)CO)S3(=O)=O)c1 | 0.966 ± 0.13 | –
30 | CC(=O)N1C[C@@H]2N[C@H](C1)[C@H]2c1ccc(-c2ccccc2)cc1 | 1.11 ± 0.016 | –
31 | C[C@@H]1CN([C@@H](C)CO)C(=O)c2cccc(NC(=O)Nc3ccccc3)c2O[C@@H]1CN(C)C(=O)Nc1ccc(F)cc1 | – | 0.727 ± 0.041
32 | CCCNC(=O)N(C)C[C@H]1Oc2ncc(C#CC3CCCCC3)cc2C(=O)N([C@@H](C)CO)C[C@@H]1C | 0.929 ± 0.067 | –
33 | C[C@@H]1CN([C@H](C)CO)C(=O)c2cc(NC(=O)C3CCCCC3)ccc2O[C@@H](C)CCCCO[C@@H]1CN(C)C(=O)CCC(F)(F)F | 0.817 ± 0.26 | –
34 | COc1ccc2c3c([C@@H](CO)N(C)C[C@]33CCN(CC3)C(=O)CN3CCOCC3)n(C)c2c1 | 0.9699 ± 0.0061 | –
35 | Cc1ccc(OC(=O)N(C)C[C@@H]2OCc3ccccc3-c3ccccc3C(=O)N([C@H](C)CO)C[C@@H]2C)cc1 | 0.993 ± 0.036 | –
36 | COc1ccc(CNC(=O)c2cc3c(c(-c4cccc(-c5ccc(C#N)cc5)c4)n2)[C@H](CCO)N([S@@](=O)C(C)(C)C)C3)cc1 | 0.977 ± 0.085 | –
37 | N#Cc1cccc(-c2ccc([C@@H]3[C@@H]4CN(C(=O)c5ccc6c(c5)OCO6)C[C@H]3N4)cc2)c1 | 0.896 ± 0.077 | –
38 | CC(C)C#Cc1ccc([C@@H]2[C@@H](CO)N3C(=O)CN(C(=O)Cc4ccccc4)C[C@H]23)cc1 | 1.04 ± 0.039 | –
39 | CO[C@@H]1CN(C)C(=O)c2ccc(NC(=O)C3CC3)cc2OC[C@@H](C)N(C(C)=O)C[C@@H]1C | 1.02 ± 0.042 | –
40 | CCc1nc(N2[C@H](C#N)[C@@H](c3ccccc3-c3ccccc3C)[C@@H]2CO)sc1C | 1.07 ± 0.088 | –
41 | COc1ccc(S(=O)(=O)N(C)C[C@@H]2OCc3ccccc3-c3c(n(C)c4ccccc34)C(=O)N([C@@H](C)CO)C[C@@H]2C)cc1 | – | 0.936 ± 0.044
42 | COCC#Cc1ccc([C@H]2[C@H]3CN(C(=O)C4CCCCC4)CC(=O)N3[C@H]2CO)cc1 | 1.01 ± 0.034 | –
43 | C[C@@H]1CN([C@H](C)CO)C(=O)c2ccccc2-c2ccccc2CO[C@@H]1CN(C)C(=O)Nc1cccc(Cl)c1Cl | 0.894 ± 0.05 | –
44 | CN(C)C(=O)c1cccc(-c2ccc3c(c2)[C@H]2[C@H](CCN2C(=O)c2cnccn2)[C@@H](CO)N3)c1 | 1.16 ± 0.02 | –
45 | COCC(=O)Nc1ccc2c(c1)C(=O)N(C)[C@H]1CC[C@@H](CC(=O)NC3Cc4ccccc4C3)O[C@@H]1CO2 | 1.16 ± 0.13 | –
